Data: PubChem BioAssay (NCI)
“And” between values parts separate entries of the source, which are not always exact repeats. Equal values may be shown once. This is part of a sample that, as a whole, favours compounds with a hit. Of some 83,000 tested, about 20% had one in any assay.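 Single-dose data. Exposure time 48 hours. Values below 10 considered active.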 The source made the active and inactive calls.

Experiments:
Assay in all cases: NCI-60 one-dose screen, 48 h (100 = growth as untreated, 0 = no growth, -100 = all killed)
HCT-15 colon = settings: 10 µM
HT29 colon = settings: 10 µM
SNB-75 CNS = settings: 10 µM
SNB-19 CNS = settings: 10 µM
PC-3 prostate = settings: 10 µM
SK-MEL-5 melanoma = settings: 10 µM unless noted
LOX IMVI melanoma = settings: 10 µM unless noted
SK-MEL-28 melanoma = settings: 10 µM
SK-MEL-2 melanoma = settings: 10 µM
EKVX NSCLC = settings: 10 µM
SN12C renal = settings: 10 µM
UO-31 renal = settings: 10 µM
TK-10 renal = test system: TK-10 renal
ACHN renal = settings: 10 µM
CAKI-1 renal = settings: 10 µM
A498 renal = settings: 10 µM
CCRF-CEM leukemia = settings: 10 µM
MOLT-4 leukemia = settings: 10 µM
U251 CNS = settings: 10 µM unless noted
UACC-62 melanoma = test system: UACC-62 melanoma

In the case of CN1CCN(CCCN2c3ccccc3Sc3ccc(C(F)(F)F)cc32)CC1, the growth (HCT-15 colon) is reported as 29.3% (inactive), the growth (HT29 colon) is reported as 5.41% (active) and the growth (SNB-75 CNS) is reported as 52.5% (inactive). The growth (SNB-19 CNS) was 73.8% (inactive), the growth (PC-3 prostate) was 39.8% (inactive) and the growth (SK-MEL-5 melanoma) was 24.5% (inactive). The growth (LOX IMVI melanoma) was 15.3% (inactive), the growth (SK-MEL-28 melanoma) was -45.4% (active) and the growth (SK-MEL-2 melanoma) was 88.1% (inactive). The growth (EKVX NSCLC) was 66.9% (inactive), the growth (SN12C renal) was 57% (inactive) and the growth (UO-31 renal) was 35.1% (inactive). The growth (TK-10 renal; 10 µM) was 66% (inactive), the growth (ACHN renal) was 46.6% (inactive) and the growth (CAKI-1 renal) was 34% (inactive). The growth (A498 renal) was 70.2% (inactive), the growth (CCRF-CEM leukemia) was 50.2% (inactive) and the growth (MOLT-4 leukemia) was 37.6% (inactive).
For O=C(C(=Cc1ccccc1)C(=O)c1ccccc1)c1ccccc1, the growth (HCT-15 colon) was 28.1% (inactive) and 88.8% (inactive), the growth (HT29 colon) was 47.1% (inactive) and 91.2% (inactive) and the growth (SNB-75 CNS) was 69.7% (inactive) and 81.4% (inactive). For the same molecule, the growth (SNB-19 CNS) was 46.9% (inactive) and 92.4% (inactive), the growth (U251 CNS) was 86.2% (inactive) and the growth (PC-3 prostate) was 48.3% (inactive) and 77.7% (inactive). The growth (UACC-62 melanoma; 10 µM) was 48.8% (inactive) and 66.7% (inactive), the growth (LOX IMVI melanoma) was -56.4% (active) and 77.5% (inactive) and the growth (SK-MEL-28 melanoma) was 60.4% (inactive) and 105% (inactive). For the same molecule, the growth (SK-MEL-2 melanoma) was 90% (inactive) and 83.2% (inactive), the growth (UO-31 renal) was 60.9% (inactive) and 87.8% (inactive) and the growth (TK-10 renal; 10 µM) was 124% (inactive) and 87.7% (inactive). The growth (ACHN renal) was 62.3% (inactive) and 85.8% (inactive), the growth (CAKI-1 renal) was 84.5% (inactive) and 86.8% (inactive) and the growth (A498 renal) was 72.2% (inactive) and 88.6% (inactive). For the same molecule, the growth (CCRF-CEM leukemia) was 10.8% (inactive) and 81.8% (inactive) and the growth (MOLT-4 leukemia) was 10.6% (inactive) and 85.4% (inactive).
With NC(=O)SCC(=O)NNc1ccccc1 the growth (HCT-15 colon) was 89.2% (inactive), the growth (HT29 colon) was 103% (inactive) and the growth (SNB-75 CNS) was 92.5% (inactive). The growth (SNB-19 CNS) was 108% (inactive), the growth (U251 CNS) was 87.8% (inactive) and the growth (PC-3 prostate) was 85.7% (inactive). The growth (UACC-62 melanoma; 10 µM) was 70.9% (inactive), the growth (LOX IMVI melanoma) was 67.1% (inactive) and the growth (SK-MEL-28 melanoma) was 106% (inactive). The growth (SK-MEL-2 melanoma) was 87.5% (inactive), the growth (EKVX NSCLC) was 99.4% (inactive) and the growth (UO-31 renal) was 78.9% (inactive). The growth (TK-10 renal; 10 µM) was 95.5% (inactive), the growth (ACHN renal) was 81.1% (inactive) and the growth (CAKI-1 renal) was 92.8% (inactive). The growth (A498 renal) was 93.7% (inactive), the growth (CCRF-CEM leukemia) was 90.4% (inactive) and the growth (MOLT-4 leukemia) was 111% (inactive).
With COc1cccc2c1C(=O)c1c(O)c3c(c(O)c1C2=O)C[C@@](O)(C(C)=O)C[C@@H]3OC1CC(N)C(O)C(C)O1 (stereo not given in full) the growth (HCT-15 colon) was 3.22% (active), the growth (HT29 colon) was 1.89% (active) and the growth (SNB-75 CNS) was -82.7% (active). For the same molecule, the growth (SNB-19 CNS) was -9.95% (active), the growth (PC-3 prostate) was -25.8% (active) and the growth (UACC-62 melanoma; 10 µM) was -71.8% (active). The growth (UACC-62 melanoma; 50 µM) was -98.9% (active) and -100% (active), the growth (LOX IMVI melanoma) was 1.63% (active) and the growth (SK-MEL-28 melanoma) was -51% (active). The growth (SK-MEL-2 melanoma) was -38.6% (active), the growth (UO-31 renal) was 11.3% (inactive) and the growth (TK-10 renal; 10 µM) was 18.5% (inactive). The growth (TK-10 renal; 50 µM) was -97.7% (active) and -90.9% (active), the growth (ACHN renal) was 0.546% (active) and the growth (CAKI-1 renal) was -31.1% (active). The growth (A498 renal) was -71.7% (active), the growth (CCRF-CEM leukemia) was -24.1% (active) and the growth (MOLT-4 leukemia) was -26.1% (active).
With CCCCCCCCCCCCCCCCCCOCC(COP(=O)([O-])OCC[N+](C)(C)C)OC (stereo not given) the growth (HCT-15 colon) was 61% (inactive), the growth (HT29 colon) was 37.7% (inactive) and the growth (SNB-75 CNS) was 84.4% (inactive). The growth (SNB-19 CNS) was 80.8% (inactive), the growth (U251 CNS) was 72.4% (inactive) and the growth (PC-3 prostate) was 29.5% (inactive). For the same molecule, the growth (UACC-62 melanoma; 10 µM) was 73.3% (inactive), the growth (LOX IMVI melanoma) was 84.6% (inactive) and the growth (SK-MEL-2 melanoma) was 101% (inactive). The growth (EKVX NSCLC) was 119% (inactive), the growth (UO-31 renal) was 94.9% (inactive) and the growth (TK-10 renal; 10 µM) was 64% (inactive). The growth (ACHN renal) was 93.7% (inactive), the growth (CAKI-1 renal) was 69% (inactive) and the growth (CCRF-CEM leukemia) was 63.9% (inactive). The growth (MOLT-4 leukemia) was 89.4% (inactive).
COc1ccc(CC(=O)c2ccc(O)cc2O)cc1 was tested, and the growth (HCT-15 colon) was 131% (inactive), the growth (HT29 colon) was 112% (inactive) and the growth (SNB-75 CNS) was 111% (inactive). For the same molecule, the growth (SNB-19 CNS) was 121% (inactive), the growth (U251 CNS) was 116% (inactive) and the growth (PC-3 prostate) was 109% (inactive). The growth (UACC-62 melanoma; 10 µM) was 120% (inactive), the growth (LOX IMVI melanoma) was 108% (inactive) and the growth (SK-MEL-28 melanoma) was 139% (inactive). The growth (SN12C renal) was 123% (inactive), the growth (UO-31 renal) was 98.5% (inactive) and the growth (TK-10 renal; 10 µM) was 122% (inactive). For the same molecule, the growth (ACHN renal) was 118% (inactive), the growth (A498 renal) was 128% (inactive) and the growth (CCRF-CEM leukemia) was 104% (inactive).
In the case of O=C(Nc1ccc(C(=O)O)c(O)c1)c1ccccc1, the growth (HCT-15 colon) is reported as 104% (inactive) and 99% (inactive), the growth (HT29 colon) is reported as 103% (inactive) and 105% (inactive) and the growth (SNB-75 CNS) is reported as 96.4% (inactive) and 96.3% (inactive). For the same molecule, the growth (SNB-19 CNS) was 107% (inactive) and 102% (inactive), the growth (U251 CNS) was 96.6% (inactive) and 104% (inactive) and the growth (PC-3 prostate) was 91% (inactive) and 97.5% (inactive). The growth (UACC-62 melanoma; 10 µM) was 96.7% (inactive) and 96.4% (inactive), the growth (LOX IMVI melanoma) was 97.4% (inactive) and 97% (inactive) and the growth (SK-MEL-28 melanoma) was 110% (inactive) and 151% (inactive). The growth (SK-MEL-2 melanoma) was 113% (inactive) and 97.3% (inactive), the growth (SN12C renal) was 95.2% (inactive) and 101% (inactive) and the growth (UO-31 renal) was 81.3% (inactive) and 88.6% (inactive). The growth (TK-10 renal; 10 µM) was 106% (inactive) and 94.5% (inactive), the growth (ACHN renal) was 96% (inactive) and 96.3% (inactive) and the growth (CAKI-1 renal) was 102% (inactive) and 85.8% (inactive). For the same molecule, the growth (A498 renal) was 121% (inactive) and 139% (inactive), the growth (CCRF-CEM leukemia) was 130% (inactive) and 124% (inactive) and the growth (MOLT-4 leukemia) was 109% (inactive) and 119% (inactive).
